Measured values as given in PubChem BioAssay AID1159580 (chemical genetic matrix, 2015).
“And” between values parts separate entries of the source, which are not always exact repeats. Equal entries are not always repeated. Among all 5,500 compounds or so, about 2,000 (36%) were called active. About 18% were inconclusive and are not listed. This is one part of the list. Unmarked numbers belong to inactive results. Cut-off read from the data, not from the text of the source: active = normalized growth mostly below about 0.91 (no sharp cut-off); inconclusive = no clear call, values can overlap the other calls; inactive = mostly above about 0.92.

Experiment: chemical genetic growth profiling, strain panel (AID 1159580);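 note: tested at 20 µM; growth read once vehicle control cultures reached saturation at 30 °C; 1 = growth at the plate median or of vehicle wells; lower values mean less growth of the strain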
Conditions: S. cerevisiae deletion strains, growth OD

Structure (SMILES): CC(=O)O[C@@H]1C=C[C@@]2(C)C(C[C@@H](OC(C)=O)[C@@]3(C)C4=CC(=O)O[C@@H](c5ccoc5)[C@]4(C)CCC23)C1(C)C (stereo partly specified)
- normalized growth (locus YAL013W, strain DEP1, hits give low values): 1.01
- normalized growth (locus YAL021C, strain ccr4, hits give low values): 1
- normalized growth (locus YAL026C, strain drs2, hits give low values): 0.985
- normalized growth (locus YAL030W, strain snc1, hits give low values): 0.99
- normalized growth (locus YBL061C, strain skt5, hits give low values): 0.992
- normalized growth (locus YBR009C, strain hhf1, hits give low values): 1
- normalized growth (locus YBR021W, strain FUR4, hits give low values): 1.03
- normalized growth (locus YBR023C, strain chs3, hits give low values): 1.01
- normalized growth (locus YBR171W, strain sec66, hits give low values): 0.994
- normalized growth (locus YBR229C, strain ROT2, hits give low values): 1.02
- normalized growth (locus YBR231C, strain swc5, hits give low values): 0.99
- normalized growth (locus YBR279W, strain paf1, hits give low values): 1
- normalized growth (locus YCL011C, strain gbp2, hits give low values): 0.982
- normalized growth (locus YCL016C, strain dcc1, hits give low values): 0.975
- normalized growth (locus YCL029C, strain bik1, hits give low values): 0.0759 (active)
- normalized growth (locus YCL061C, strain MRC1, hits give low values): 0.997
- normalized growth (locus YCL069W, strain vba3, hits give low values): 1.02
- normalized growth (locus YCR088W, strain abp1, hits give low values): 1.01
- normalized growth (locus YDL005C, strain med2, hits give low values): 0.984
- normalized growth (locus YDL035C, strain GPR1, hits give low values): 0.991
- normalized growth (locus YDL040C, strain nat1, hits give low values): 0.993
- normalized growth (locus YDL074C, strain BRE1, hits give low values): 0.964
- normalized growth (locus YDL101C, strain DUN1, hits give low values): 0.998
- normalized growth (locus YDL134C, strain PPH21, hits give low values): 1
- normalized growth (locus YDL185W, strain tfp1, hits give low values): 0.0668 (active)
- normalized growth (locus YDL192W, strain arf1, hits give low values): 0.0652 (active)
- normalized growth (locus YDR001C, strain nth1, hits give low values): 0.993
- normalized growth (locus YDR069C, strain doa4, hits give low values): 0.996
- normalized growth (locus YDR101C, strain arx1, hits give low values): 0.0671 (active)
- normalized growth (locus YDR137W, strain rgp1, hits give low values): 0.946
- normalized growth (locus YDR150W, strain NUM1, hits give low values): 1.01
- normalized growth (locus YDR159W, strain sac3, hits give low values): 0.979
- normalized growth (locus YDR162C, strain NBP2, hits give low values): 0.964
- normalized growth (locus YDR195W, strain ref2): 0.975
- normalized growth (locus YDR297W, strain sur2, hits give low values): 0.981
- normalized growth (locus YDR318W, strain mcm21, hits give low values): 0.0639 (active)
- normalized growth (locus YDR334W, strain swr1, hits give low values): 0.988
- normalized growth (locus YDR335W, strain msn5, hits give low values): 0.986
- normalized growth (locus YDR388W, hits give low values): 0.0562 (active)
- normalized growth (locus YDR392W, strain spt3, hits give low values): 0.951
- normalized growth (locus YDR502C, strain sam2, hits give low values): 0.0613 (active)
- normalized growth (locus YEL003W, strain gim4, hits give low values): 0.997
- normalized growth (locus YEL037C, strain rad23, hits give low values): 1
- normalized growth (locus YEL061C, strain CIN8 (second series), hits give low values): 0.992
- normalized growth (locus YEL061C, strain CIN8, hits give low values): 1.02
- normalized growth (locus YER015W, strain faa2, hits give low values): 0.991
- normalized growth (locus YER016W, strain bim1, hits give low values): 1.01
- normalized growth (locus YER110C, hits give low values): 0.0742 (active)
- normalized growth (locus YER111C, strain swi4, hits give low values): 1
- normalized growth (locus YER155C, strain BEM2 (second series), hits give low values): 1.01
- normalized growth (locus YER155C, strain BEM2, hits give low values): 1.01
- normalized growth (locus YER167W, strain BCK2, hits give low values): 1.01
- normalized growth (locus YFR010W, strain ubp6, hits give low values): 1.01
- normalized growth (locus YGL078C, strain dbp3, hits give low values): 0.0566 (active)
- normalized growth (locus YGL086W, strain mad1, hits give low values): 0.0536 (active)
- normalized growth (locus YGL167C, strain pmr1, hits give low values): 0.988
- normalized growth (locus YGL173C, strain kem1, hits give low values): 1.02
- normalized growth (locus YGL227W, strain vid30, hits give low values): 1
- normalized growth (locus YGL240W, strain doc1, hits give low values): 1
- normalized growth (locus YGL248W, strain PDE1, hits give low values): 1.02
- normalized growth (locus YGL253W, strain hxk2, hits give low values): 0.971
- normalized growth (locus YGR078C, strain PAC10, hits give low values): 1.02
- normalized growth (locus YGR135W, strain pre9, hits give low values): 0.0645 (active)
- normalized growth (locus YGR229C, strain SMI1, hits give low values): 0.98
- normalized growth (locus YGR252W, strain gcn5, hits give low values): 0.164 (active)
- normalized growth (locus YHR013C, strain ard1, hits give low values): 0.973
- normalized growth (locus YHR027C, strain rpn1, hits give low values): 0.983
- normalized growth (locus YHR030C, strain SLT2, hits give low values): 1.02 and 0.986
- normalized growth (locus YHR079C, strain IRE1 (second series), hits give low values): 0.0734 (active)
- normalized growth (locus YHR079C, strain IRE1, hits give low values): 0.986
- normalized growth (locus YHR094C, strain hxt1, hits give low values): 0.0578 (active)
- normalized growth (locus YHR129C, strain ARP1, hits give low values): 1.01
- normalized growth (locus YHR142W, strain chs7, hits give low values): 0.965
- normalized growth (locus YHR200W, strain rpn10, hits give low values): 0.0597 (active)
- normalized growth (locus YIL066C, strain RNR3, hits give low values): 1.02
- normalized growth (locus YIL073C, strain SPO22, hits give low values): 1.03
- normalized growth (locus YIL125W, strain kgd1, hits give low values): 0.0589 (active)
- normalized growth (locus YIR030C, strain dcg1, hits give low values): 0.0619 (active)
- normalized growth (locus YJL092W, strain hpr5, hits give low values): 0.987
- normalized growth (locus YJL095W, strain BCK1 (second series), hits give low values): 0.974
- normalized growth (locus YJL095W, strain BCK1, hits give low values): 0.979 and 0.982
- normalized growth (locus YJL115W, strain asf1, hits give low values): 0.99
- normalized growth (locus YJL129C, strain trk1, hits give low values): 0.959
- normalized growth (locus YJL134W, strain LCB3, hits give low values): 1.02
- normalized growth (locus YJL154C, strain vps35, hits give low values): 0.989
- normalized growth (locus YJL164C, strain tpk1, hits give low values): 1
- normalized growth (locus YJL166W, strain qcr8, hits give low values): 1
- normalized growth (locus YJL168C, strain set2, hits give low values): 0.0579 (active)
- normalized growth (locus YJL187C, strain SWE1 (second series), hits give low values): 1
- normalized growth (locus YJL187C, strain SWE1, hits give low values): 0.994
- normalized growth (locus YJR043C, strain POL32, hits give low values): 1.04
